Assay results from PubChem BioAssay AID1053206 (Broad Institute, 2014).
Unmarked numbers belong to inactive results.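 Rule for the calls: active = compounds lowering delta-delta-Ct, meaning more Pax4 mRNA, with half-max potency at most twice the top tested dose; inconclusive = flat fit dropping 30 to 70 percent, or unreliable fit; inactive = the rest.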

Experiment: Pax4 mRNA induction in alpha cells – mouse alpha TC1 cells, RT-qPCR, cherry-picks, dose response (AID 1053206)
Conditions: 6 days, stronger effect = lower value; at 19.5 µM unless noted

Row | Compound | max activity (delta-delta-Ct)
1 | C/C=C/c1ccc(C2[C@@H]3CN(C(=O)Nc4ccc(C(F)(F)F)cc4)C[C@H]2N3)cc1 (stereo partly drawn) | -0.019%
2 | CO[C@@H](CN(C)Cc1cc(F)ccc1F)[C@@H](C)CN(C(=O)Nc1ccc(C(F)(F)F)cc1)[C@H](C)CO | -0.501% [at 10 µM]
3 | COc1ccc2c3c(n(C)c2c1)[C@@H](CO)N(CC1CC1)CC31CN(C(=O)c2ccc3c(c2)OCO3)C1 | -0.004% [at 0.038 µM]
4 | Fc1cccc(CN2C[C@@H]3N[C@H](C2)C3c2ccc(/C=C/c3ccccc3)cc2)c1 (stereo partly drawn) | -3.37% [at 21 µM]
5 | Cc1ccccc1S(=O)(=O)N1C[C@@H]2N[C@H](C1)C2c1ccc(-c2cccc(C#N)c2)cc1 (stereo partly drawn) | -0.001% [at 2.6 µM]
6 | C[C@H]1CNC(=O)[C@@H](Cc2ccc(C(F)(F)F)cc2)CCn2nncc2COC1 | 0.001% [at 0.16 µM]
7 | CN(C)C(=O)c1cccc(-c2ccc(C3[C@@H]4CN(Cc5ccccc5F)C[C@H]3N4)cc2)c1 (stereo partly drawn) | 0.001% [at 5 µM]
8 | C[C@@H]1CN([C@@H](C)CO)C(=O)Cc2cc(NC(=O)C3CCCCC3)ccc2O[C@@H]1CN(C)Cc1ccc(Cl)c(Cl)c1 | -0.143% [at 1.2 µM]
9 | COc1cc(CN2C[C@@H]3N[C@H](C2)C3c2ccc(-c3ccc(C#N)cc3)cc2)cc(OC)c1 (stereo partly drawn) | -0.065%
10 | C/C=C/c1ccc([C@H]2[C@@H](CO)N3C(=O)CN(Cc4ccc(F)cc4)C[C@@H]23)cc1 | -0.008% [at 0.16 µM]
11 | CNC[C@@H]1Oc2cc(C#Cc3ccccc3OC)ccc2S(=O)(=O)N([C@H](C)CO)C[C@H]1C | -0.002% [at 0.6 µM]
12 | N#Cc1cccc(-c2ccc(C3[C@@H]4CN(C(=O)Nc5ccc(C(F)(F)F)cc5)C[C@H]3N4)cc2)c1 (stereo partly drawn) | -0.156%
13 | C(=C\c1ccc(C2[C@@H]3CN(Cc4ccc5c(c4)OCO5)C[C@H]2N3)cc1)/c1ccccc1 (stereo partly drawn) | -0.457%
14 | COc1ccc(S(=O)(=O)Nc2ccc3c(c2)CC(=O)N([C@H](C)CO)C[C@H](C)[C@H](CN(C)Cc2ccc(C(=O)Nc4ccccc4N)cc2)O3)cc1 | -0.17%
15 | COc1cccc(-c2cccc(-c3nc(C(=O)Nc4ccc(-c5ccccc5)cc4)cc4c3[C@@H](CCO)N(S(=O)C(C)(C)C)C4)c2)c1 (stereo partly drawn) | -0.152%
16 | Cc1cccc(-c2ccc(C3[C@@H]4CN(Cc5cccc(F)c5)C[C@H]3N4)cc2)c1 (stereo partly drawn) | -2.82%
17 | C[C@H](CO)N1C[C@H](C)[C@@H](CN(C)Cc2ccccc2)Oc2c(NC(=O)Cc3cn(C)c4ccccc34)cccc2C1=O | -0.003% [at 10 µM]
18 | O=S(=O)(c1ccc(F)cc1)N1C[C@@H]2N[C@H](C1)C2c1ccc(/C=C/c2ccccc2)cc1 (stereo partly drawn) | -0.01% [at 10 µM]
